Source: PMC5700166
Residue numbers refer to the chain shown, from its start.

How the values were obtained:
Assay in all cases: protein-binding microarray (PBM); PBM: ~300 nM protein, 6 mM HEPES pH 7.8, 80 mM KCl, 0.5 mM EDTA, 0.5 mM EGTA, 6% glycerol, 35 ng/ul poly-dIdC, 1% milk, 1 h, room temperature; Ap Aiptasia and Nv Nematostella (sea anemones) / Co Capsaspora / Aq Amphimedon (sponge) / Dm Drosophila / Hu human; RHD is the Rel homology domain; high values mean tight binding
Details in all cases: dsDNA, one strand shown
GST-Ap-NF-kB RHD = target: T1, GST-Ap-NF-kB RHD (Exaiptasia pallida (Aiptasia), UniProt A0A913YAJ5 2-422)
T1 sequence: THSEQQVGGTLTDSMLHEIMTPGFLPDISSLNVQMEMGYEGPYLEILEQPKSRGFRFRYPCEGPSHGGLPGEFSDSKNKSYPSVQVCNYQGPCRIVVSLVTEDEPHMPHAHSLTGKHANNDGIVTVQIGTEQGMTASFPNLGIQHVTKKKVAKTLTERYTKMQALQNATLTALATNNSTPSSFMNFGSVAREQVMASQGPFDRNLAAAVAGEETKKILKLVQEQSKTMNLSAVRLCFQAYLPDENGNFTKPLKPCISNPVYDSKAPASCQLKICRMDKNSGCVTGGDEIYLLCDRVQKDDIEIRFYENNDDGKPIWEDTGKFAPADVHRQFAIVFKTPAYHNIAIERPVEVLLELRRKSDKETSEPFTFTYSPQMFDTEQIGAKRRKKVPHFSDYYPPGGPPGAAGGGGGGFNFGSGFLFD

[1] = target: T2, GST-Nv-NF-kB (Cys allele) (Nematostella vectensis, UniProt E5G601 2-411)
T2 sequence: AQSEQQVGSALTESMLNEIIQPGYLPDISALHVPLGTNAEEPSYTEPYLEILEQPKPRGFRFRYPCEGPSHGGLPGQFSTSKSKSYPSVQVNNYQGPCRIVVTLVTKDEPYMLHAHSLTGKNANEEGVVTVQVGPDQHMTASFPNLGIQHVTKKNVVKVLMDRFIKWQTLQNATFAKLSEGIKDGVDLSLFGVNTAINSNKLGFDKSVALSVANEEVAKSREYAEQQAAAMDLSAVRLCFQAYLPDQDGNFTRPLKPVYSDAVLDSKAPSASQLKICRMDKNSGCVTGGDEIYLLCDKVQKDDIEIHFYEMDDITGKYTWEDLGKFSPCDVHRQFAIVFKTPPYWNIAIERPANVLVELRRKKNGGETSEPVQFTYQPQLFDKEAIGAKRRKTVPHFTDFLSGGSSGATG

[2] = target: T3, GST-Nv-NF-kB (Ser allele) (Nematostella vectensis, UniProt A7UNT2 2-411)
T3 sequence: T2 sequence with Q21R, C66S, S207N, E215Q, V217A, E225K, A268E, D399E

GST-Dm-Relish = target: T4, GST-Dm-Relish (Drosophila melanogaster, UniProt Q94527 99-473)
T4 sequence: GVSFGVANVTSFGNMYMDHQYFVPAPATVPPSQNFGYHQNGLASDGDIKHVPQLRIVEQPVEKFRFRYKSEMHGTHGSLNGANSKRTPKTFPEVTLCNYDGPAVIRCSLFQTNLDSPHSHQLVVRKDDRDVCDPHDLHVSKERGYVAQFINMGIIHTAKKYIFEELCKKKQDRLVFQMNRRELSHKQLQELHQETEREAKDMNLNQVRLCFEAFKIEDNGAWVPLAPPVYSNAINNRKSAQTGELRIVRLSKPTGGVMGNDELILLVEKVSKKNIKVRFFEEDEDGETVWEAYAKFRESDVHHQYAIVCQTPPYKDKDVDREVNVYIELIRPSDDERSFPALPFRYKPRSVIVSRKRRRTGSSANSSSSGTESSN

GST-Aq-NF-kB = target: T5, GST-Aq-NF-kB (Amphimedon queenslandica, UniProt A9Y5G7 2-389)
T5 sequence: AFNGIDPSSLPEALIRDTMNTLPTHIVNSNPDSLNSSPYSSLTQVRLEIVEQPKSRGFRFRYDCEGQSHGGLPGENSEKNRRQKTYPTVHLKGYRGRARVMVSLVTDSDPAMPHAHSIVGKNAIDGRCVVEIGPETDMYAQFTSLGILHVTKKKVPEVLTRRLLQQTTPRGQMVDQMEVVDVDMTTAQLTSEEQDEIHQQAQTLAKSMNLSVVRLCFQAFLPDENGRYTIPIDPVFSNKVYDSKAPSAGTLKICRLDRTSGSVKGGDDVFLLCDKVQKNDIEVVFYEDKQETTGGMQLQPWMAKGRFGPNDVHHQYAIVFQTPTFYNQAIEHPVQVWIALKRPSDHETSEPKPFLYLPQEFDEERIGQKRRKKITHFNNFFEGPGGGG

GST-Hu-p50 = GST-Hu-p50 (Homo sapiens, UniProt P19838 7-356)
Sequence of GST-Hu-p50 (P19838 7-356): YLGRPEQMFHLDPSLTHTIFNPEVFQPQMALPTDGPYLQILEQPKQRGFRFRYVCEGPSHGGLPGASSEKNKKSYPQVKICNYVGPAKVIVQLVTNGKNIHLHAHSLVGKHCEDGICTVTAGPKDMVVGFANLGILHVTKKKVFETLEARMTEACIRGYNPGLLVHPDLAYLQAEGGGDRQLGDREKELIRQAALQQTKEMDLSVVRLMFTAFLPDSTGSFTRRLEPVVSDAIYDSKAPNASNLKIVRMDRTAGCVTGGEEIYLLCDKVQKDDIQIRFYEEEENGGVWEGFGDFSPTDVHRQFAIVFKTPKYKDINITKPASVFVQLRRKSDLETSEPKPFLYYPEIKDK

GST-Co-NF-kB = target: T6, GST-Co-NF-kB (Capsaspora owczarzaki, UniProt F1ARL5 200-546)
T6 sequence: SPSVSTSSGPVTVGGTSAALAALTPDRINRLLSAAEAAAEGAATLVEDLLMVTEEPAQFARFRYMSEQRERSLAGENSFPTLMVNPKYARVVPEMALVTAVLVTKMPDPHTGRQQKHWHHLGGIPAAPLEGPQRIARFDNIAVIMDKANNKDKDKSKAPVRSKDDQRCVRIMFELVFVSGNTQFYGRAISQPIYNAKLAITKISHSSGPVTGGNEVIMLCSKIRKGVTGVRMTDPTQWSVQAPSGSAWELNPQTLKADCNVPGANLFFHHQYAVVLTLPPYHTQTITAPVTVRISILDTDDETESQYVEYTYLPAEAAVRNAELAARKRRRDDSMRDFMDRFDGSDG

Sequence: CCGATTAACATCAGGGACTTCTATGATGTTAATCGGGTCTTGATTCGCTTGACGCTGCTG
- binding signal (GST-Ap-NF-kB RHD): 5.47 z-score
- binding signal [1]: 6.35 z-score
- binding signal [2]: 7.05 z-score
- binding signal (GST-Dm-Relish): 3.93 z-score
- binding signal (GST-Aq-NF-kB): 5.24 z-score
- binding signal (GST-Hu-p50): 5.28 z-score

Sequence: CCGATTAACATCACGGGATTACCTGATGTTAATCGGGTCTTGATTCGCTTGACGCTGCTG
- binding signal (GST-Ap-NF-kB RHD): 3.75 z-score
- binding signal [1]: 1.79 z-score
- binding signal [2]: 2.51 z-score
- binding signal (GST-Dm-Relish): 5.47 z-score
- binding signal (GST-Aq-NF-kB): 4.66 z-score
- binding signal (GST-Hu-p50): 1.16 z-score

Sequence: CCGATTAACATCAGGTAATTTTATGATGTTAATCGGGTCTTGATTCGCTTGACGCTGCTG
- binding signal (GST-Ap-NF-kB RHD): 1.38 z-score
- binding signal [1]: 3.29 z-score
- binding signal [2]: 5.66 z-score
- binding signal (GST-Dm-Relish): 3.58 z-score
- binding signal (GST-Aq-NF-kB): 2.95 z-score
- binding signal (GST-Hu-p50): 4.06 z-score

Sequence: CCGATTAACATCAGGATAGCCCCTGATGTTAATCGGGTCTTGATTCGCTTGACGCTGCTG
- binding signal (GST-Ap-NF-kB RHD): 4 z-score
- binding signal [1]: 4.29 z-score
- binding signal [2]: 2.73 z-score
- binding signal (GST-Dm-Relish): 2.38 z-score
- binding signal (GST-Aq-NF-kB): 5.49 z-score
- binding signal (GST-Hu-p50): 3.65 z-score

Sequence: CCGATTAACATCAGGAAGCCCCATGATGTTAATCGGGTCTTGATTCGCTTGACGCTGCTG
- binding signal (GST-Ap-NF-kB RHD): 4.01 z-score
- binding signal [1]: 4.13 z-score
- binding signal [2]: 2.15 z-score
- binding signal (GST-Dm-Relish): 5.38 z-score
- binding signal (GST-Aq-NF-kB): 4.02 z-score
- binding signal (GST-Hu-p50): 3.77 z-score

Sequence: CCGATTAACATCAGGGAGGCCCCTGATGTTAATCGGGTCTTGATTCGCTTGACGCTGCTG
- binding signal (GST-Ap-NF-kB RHD): 5.52 z-score
- binding signal [1]: 3.79 z-score
- binding signal [2]: 1.37 z-score
- binding signal (GST-Dm-Relish): 6.28 z-score
- binding signal (GST-Aq-NF-kB): 7.2 z-score
- binding signal (GST-Hu-p50): 3.63 z-score

Sequence: CCGATTAACATCAGGAGACCCCCTGATGTTAATCGGGTCTTGATTCGCTTGACGCTGCTG
- binding signal (GST-Ap-NF-kB RHD): 5.3 z-score
- binding signal [1]: 3.64 z-score
- binding signal (GST-Co-NF-kB): 1.61 z-score
- binding signal (GST-Dm-Relish): 5.66 z-score
- binding signal (GST-Aq-NF-kB): 6.55 z-score
- binding signal (GST-Hu-p50): 4.1 z-score

Sequence: CCGATTAACATCACGGTTATTCCTGATGTTAATCGGGTCTTGATTCGCTTGACGCTGCTG
- binding signal (GST-Ap-NF-kB RHD): 1.09 z-score
- binding signal [1]: 1.52 z-score
- binding signal [2]: 2.15 z-score
- binding signal (GST-Dm-Relish): 3.64 z-score
- binding signal (GST-Aq-NF-kB): 2.03 z-score
- binding signal (GST-Hu-p50): 3.59 z-score

Sequence: CCGATTAACATCAAAATGCCCCCTGATGTTAATCGGGTCTTGATTCGCTTGACGCTGCTG
- binding signal (GST-Ap-NF-kB RHD): 5.68 z-score
- binding signal [1]: 5.66 z-score
- binding signal (GST-Co-NF-kB): 4.18 z-score
- binding signal (GST-Dm-Relish): 5.29 z-score
- binding signal (GST-Aq-NF-kB): 6.11 z-score
- binding signal (GST-Hu-p50): 5.37 z-score

Sequence: CCGATTAACATCAGAAACCCCCATGATGTTAATCGGGTCTTGATTCGCTTGACGCTGCTG
- binding signal (GST-Ap-NF-kB RHD): 7.61 z-score
- binding signal [1]: 6.32 z-score
- binding signal (GST-Co-NF-kB): 2.76 z-score
- binding signal (GST-Dm-Relish): 8.35 z-score
- binding signal (GST-Aq-NF-kB): 5.97 z-score
- binding signal (GST-Hu-p50): 6.52 z-score
